Hits are enriched below; roughly 1% of the tested compounds scored in any of these assays.
RXFP1 ag: RXFP1 (human) receptor agonism | AID 2676 | Potency, µM (top dose mostly 57.5 µM), without a hit: top-dose activation, hits mostly activators | 370,000 compounds, 0.3% hits | HEK293T-RXFP1 cAMP TR-FRET, 30 min; response scale: percent of porcine relaxin response, buffer zero; active = well fitted activation curve with a large enough effect; inconclusive = small, poorly fitted or top-dose-only effect; also: potency is read from the fitted curve at half-maximal effect; % is scaled to controls: 0 for no effect and ±100 for the full control effect; nearly all actives have a fitted effect of over 60% in size
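HEK293T cells stably expressing RXFP1 were pretreated with the PDE4 inhibitor Ro 20174, exposed to compounds for 30 min at 37C, lysed, and cAMP was read by TR-FRET. Data normalized to buffer (basal) and 29 nM porcine relaxin (100%).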
TSHR antagonist: human thyrotropin receptor antagonism; TSHR-expressing cells, TSH-stimulated cAMP HTRF, 2 h; stronger effect = lower value; 330,000 compounds, 0.2% hits; activity change, negative = inhibition, % at 11.5 µM; AID 504810; P16473;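 active = activity change below a set negative limit, meaning inhibition stronger than a set level, cut at about -70% in these data; inconclusive = activity change between two set negative limits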; also: % is scaled to controls: 0 for no effect and ±100 for the full control effect
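Cell-based HTRF cAMP assay; TSHR cells + compound, TSH EC80 (4nM final), 2 h, 37 deg C. Lysis with anti-cAMP cryptate and cAMP-d2, 30 min RT, read 665/620 nm.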
gsp antag: gsp mutant antagonism. gsp-mutant cells, cAMP HTRF, 30 min. Potency, µM (titrated, usually from 76.9 µM), for the others: at the highest dose activity change, negative = inhibition, actives largely listed as inhibitors. 340,000 compounds, 0.4% hits; calls by dose curve; cell line not stated here;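 also: intracellular cAMP measured with PDE inhibitor Ro 20-1724 present during compound exposure; potency is read from the fitted curve at half-maximal effect; % is scaled to controls: 0 for no effect and ±100 for the full control effect; nearly all actives have a fitted effect of over 65% in size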
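Cells in G418 medium, seeded 16-24 h, 37C; buffer exchange to DPBS + 1 mM CaCl2, 0.5 mM MgCl2, 0.05% BSA; cpds in DMSO + […] (300 uM stock), 30 min 37C; HTRF cAMP detection.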
gsp agonist: agonists of gsp mutant (McCune-Albright syndrome); gsp mutant cells, cAMP HTRF, 30 min; Potency, µM (top dose mostly 76.9 µM), for the others: top-dose activation (cAMP increase), most hits filed as activators; 340,000 compounds, 0.13% hits; AID 624287; active = well fitted activation curve with a large enough effect; inconclusive = small, poorly fitted or top-dose-only effect, or another doubt; inactive = no such curve, though single readings can be large or run the other way; cell line not stated here;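 also: phosphodiesterase inhibitor Ro 20-1724 added with compounds to block cAMP breakdown; potency is read from the fitted curve at half-maximal effect; nearly all actives have a fitted effect of over 60% in size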
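Cells in DMEM/10% FBS with G418 were pretreated with compounds in DMSO plus […] (300 uM stock) for 30 min at 37C. cAMP was measured by HTRF (cAMP-d2 plus anti-cAMP antibody-K) after 30 min at room temperature.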
RXFP1 antag: antagonists of human relaxin receptor RXFP1; Q9HBX9; HEK293-RXFP1, relaxin-stimulated cAMP HTRF, 30 min; stronger effect = lower value; activity change, negative = inhibition, % at 57.5 µM; 350,000 compounds, 0.59% hits;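 active = activity change of -60% or lower, but not beyond a set lower limit; inconclusive = change between -60% and -40%, or beyond the set limit; inactive = change above -40%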; also: % is scaled to controls: 0 for no effect and ±100 for the full control effect
The depositor's hits bear a star; ? = inconclusive; / = no result given; ! = not active in a repeat; [ ] = remark or other dose.

SMILES	RXFP1 ag	TSHR antagonist	gsp antag	gsp agonist	RXFP1 antag
C=C1C(=O)c2sccc2C(c2ccc(OC)c(OC)c2)C1COC(C)=O (stereo not given)	/	/	4%	-66%	-104*
CCn1nnc2cc(C(=O)Nc3cc(C)ccc3C)ccc21	2%	/	/	/	-7
CC1=C(C(=O)Nc2cccc(C(=O)N3CCN(c4cccc(C(F)(F)F)c4)CC3)c2)SCCO1	3%	-14	50µM*	1%	-28
CC1(C)CC(=O)c2cc(-c3nc(-c4ccc(F)cc4)cs3)c(=O)[nH]c2C1	5%	/	/	/	-8
O=C(Cn1c(=O)c2cc(Cl)ccc2n2nncc12)Nc1ccccc1	9%	/	/	/	/
CCC(=O)N1CCN(c2ccc(NC(=O)c3cc4ccccc4o3)cc2Cl)CC1	4%	-36	20µM*	6%	-33
Cc1cccc(N2CCN(CCCNC(=O)C3CCCN(c4ncnc5c4nc4n5CCCCC4)C3)CC2C)c1 (stereo not given)	-1%	-3	-22%	29%	6
CCN=c1sc2ccccc2n1CC(O)COc1ccccc1 (stereo not given)	-2%	-3	-6%[15.4 µM]	4%	-68*
N#C/C(=C\c1ccc(O)c([N+](=O)[O-])c1)c1nc2ccccc2s1	2%	?	35µM*	-1%[15.4 µM]	12
C=CCn1c(O)c(C2=c3ccccc3=NC2=O)c2ccccc21	1%	18	11%	-28%	-95*
COc1cc(/C=C2/SC(=S)NC2=O)ccc1OS(=O)(=O)c1ccc(C)cc1	2%	?	?	5%[15.4 µM]	?
COCCCNc1oc(/C=C/c2cc(OC)c(OC)c(OC)c2)nc1C#N	24%	/	/	/	-3
CCC1CN(C(=O)N2CCC(C(=O)NCCCc3ccccc3)CC2)c2cc(C)ccc2O1 (stereo not given)	0%	/	/	/	-69*
CCOC(=O)c1ccc(NS(=O)(=O)c2c(C)nc3sccn3c2=O)cc1	1%	-2	-7%	1%	/
O=C(O)c1ccc2c(c1)C(=O)N([C@H](Cc1c[nH]c3ccccc13)C(=O)O)C2=O	1%	2	/	/	/
CC1=C(C(=O)Nc2cccc(C(F)(F)F)c2)C(c2ccccn2)n2ncnc2N1 (stereo not given)	2%	/	/	/	/
COc1ccccc1NC(=O)c1cc2ccc3cccnc3c2[nH]1	0%	/	/	/	-71*
NC(=O)c1ccc(N2CCN(c3ccc(O)cc3)CC2)c([N+](=O)[O-])c1	-1%	-10	-7%	-1%[15.4 µM]	?
COc1ccc2[nH]c3c(N4CCN(Cc5ccc6c(c5)OCO6)CC4)ncnc3c2c1	2%	-10	40µM*	11%	-17
COc1ccc(Nc2nc(Nc3ccc(OC)cc3OC)nc(N3CCOCC3)n2)c(OC)c1	0%	/	/	/	-4
COc1cccc(C2CC(=O)Nc3c2c(=O)nc2c(C)cccn32)c1OC (stereo not given)	4%	/	/	/	-3
O=C(NCc1ccccc1F)C(=O)NCC(c1ccco1)S(=O)(=O)c1ccccc1 (stereo not given)	3%	/	/	/	-4
CCN(CC)CC(=O)N1c2ccccc2Sc2ccccc21	-2%	-2	19%	-2%	1
Cn1c2cc(B(O)O)sc2c2cnn(Cc3c(F)cccc3F)c(=O)c21	3%	-19	/	/	/
COc1ccccc1NC(=O)NC1(C(=O)N2CCCCC2)CCCCC1	2%	-75*	5%	1%	-11
SMILES	RXFP1 ag	TSHR antagonist	gsp antag	gsp agonist	RXFP1 antag
COc1cccc2[nH]c(C(=O)NCc3ccc4c(c3)CCN4C(=O)c3ccc(F)cc3)cc12	3%	/	/	/	-68*
Cn1c(=O)c2sccc2n2c(CCCC(=O)NCc3ccc4c(c3)OCO4)nnc12	?	22	-1%	35µM*	8
Cc1cccc(-c2nc(CN3CCCC(C(=O)N4CCN(c5cc(Cl)ccc5C)CC4)C3)c(C)o2)c1 (stereo not given)	0%	/	/	/	/
COC(=O)c1sc2nc(C)nc(SCC(=O)N3CCC(C(=O)O)CC3)c2c1C	?	7	0%	16µM*	5
Cc1ccc(C(C)C)c(OCc2ccc(C(=O)N/N=C/c3ccc(C(=O)O)cc3)cc2)c1	0%	-30	-28%	9%	-69*
CCCn1c(=O)c2sccc2n2c(CCCC(=O)NC3CCC(C)CC3)nnc12 (stereo not given)	4%	/	/	/	4

Source: PubChem
